Test results taken from PubChem BioAssay.
The source made the active and inactive calls. Unless noted, how the calls were made is not given here.

Columns and labels:
[1] = compounds binding Alexa647 anti-His antibody – biochemical, small-molecule microarray, 635 nm fluorescence, artefact control for SMM control protein annotation, primary screen (AID 1128); details: higher = more signal;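 further: score merges feature fluorescence with signal-to-noise for each printed compound spot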
[2] = test system: Human papillomavirus type 1a E7 protein (residues 1-88); assay: HPV1a E7 small-molecule binders, primary screen, biochemical, small-molecule microarray, residues 1-88, 635 nm (AID 1129); details: small-molecule microarray binding, fluorescence 635 nm; higher = more signal
[3] = target: Focal adhesion kinase 1 (Homo sapiens) (UniProt Q05397); assay: PTK2 protein binding on printed compound slides – biochemical, small-molecule microarray, 635/667 nm fluorescence, BSA, DTT, primary screen (AID 1130); details: 635 nm fluorescence, higher = more signal;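 further: composite of spot emission at 667 nm and signal to noise over triplicate slides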
[4] = test system: Fibrinogen (Alexa647-labelled); assay: Alexa647-fibrinogen binding to printed small molecules – biochemical, small-molecule microarray, 635/667 nm fluorescence, artefact control for SMM control-protein annotation, profiling panel (AID 1131); details: fibrinogen-A647 binding fluorescence, higher = more signal;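 further: z-score merges 667 nm fluorescence with per-spot signal-to-noise over triplicate slides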
[5] = target: Follistatin (Homo sapiens) (UniProt P19883); assay: FST protein binding to printed compounds – biochemical, small-molecule microarray, 635/667 nm fluorescence, primary screen (AID 1132); details: 635 nm fluorescence, higher = more signal
[6] = target: Fibroblast growth factor 2 (Homo sapiens) (UniProt P09038); assay: basic fibroblast growth factor binding to printed compounds – biochemical, small-molecule microarray, 635/667 nm fluorescence, primary screen (AID 1133); details: FGF2, fluorescence 635/667, higher = more signal
[7] = JC-1 mitochondrial potential readout, lung cancer cells – cell-based, A549, JC-1 fluorescence, basal, 24 h, 100 nL, profiling panel (AID 1138); details: higher = more signal;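 further: A549 lung adenocarcinoma cells under basal conditions with no added stimulus; test concentration not given here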
Lefty1 = Lefty1 protein binding to printed compounds – biochemical, small-molecule microarray, 635/667 nm fluorescence, primary screen (AID 1139); details: fluorescence 635/667, higher = more signal
[8] = test system: wheat germ agglutinin (Triticum aestivum), Alexa647-labelled; assay: Alexa647-WGA lectin binding to printed small molecules – biochemical, small-molecule microarray, 635/667 nm fluorescence, artefact control for SMM control-protein annotation, profiling panel (AID 1140); details: WGA-A647 binding, 635 nm fluorescence, higher = more signal;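 further: score merges 667 nm feature emission with signal to noise over triplicate slides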
[9] = target: Luciferin 4-monooxygenase (Photinus pyralis) (UniProt P08659); assay: inhibition of purified Photinus pyralis luciferase – biochemical, luminescence, purified enzyme, 2006 set, primary screen (AID 1141); details: purified firefly luciferase, SteadyGlo luminescence, 30 min; higher = more signal, called active from +8 up or from −8 down;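 further: cell-free assay with purified firefly luciferase at 100 ng per well in PBS; test concentration not given here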
[10] = test system: Wnt5a (protein binding on small-molecule microarray); assay: small molecules binding Wnt5a protein – biophysical, small-molecule microarray, 635/667 nm fluorescence, primary screen (AID 1142); details: 635 nm fluorescence, higher = more signal;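 further: fluorescence read at 667 nm with signal to noise per printed feature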
[11] = ATP-based viability of Huh7 replicon cells – cell-based, CellTiter-Glo luminescence, basal, 48 h, cytotoxicity control for HCV replication inhibitor project, primary screen (AID 1143); details: higher = more signal, called active from +8 up or from −8 down;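 further: Huh7 hepatoma cells carrying a hepatitis C replication reporter with no stimulus; test concentration not given here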
[12] = Pseudomonas biofilm growth suppression – PAO1 strain, BacTiter-Glo luminescence, LB-PBS, primary screen (AID 1144); details: P. aeruginosa PAO1 biofilm, 12 h, higher = more signal
[13] = basal CRE-LacZ reporter activity in PC12 – cell-based, unstimulated, primary screen (AID 1145); details: no forskolin, luminescence, 4.5 h, higher = more signal, called active from +8 up or from −8 down
[14] = forskolin-driven CRE-LacZ activity in PC12 – cell-based, CRE-LacZ reporter, forskolin-stimulated, primary screen (AID 1146); details: luminescence, 4.5 h, higher = more signal, called active from +8 up or from −8 down;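 further: PC12 cells with 6xCRE LacZ reporter stimulated by forskolin 10 µM; beta-galactosidase reporter signal reflecting CREB driven transcription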
[15] = target: Streptavidin (Streptomyces avidinii) (UniProt P22629); assay: compounds binding control protein streptavidin – biophysical, small-molecule microarray, 635/667 nm fluorescence, artefact control for SMM compound annotation, primary screen (AID 1147); details: higher = more signal;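 further: signal reflects streptavidin binding to arrayed compounds as a control protein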
[16] = probe aInhba binding on compound microarray – biochemical, small-molecule microarray, 635/667 nm fluorescence, primary screen (AID 1148); details: higher = more signal;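 further: score merges 667nm spot fluorescence with signal-to-noise for antibody binding to printed compounds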
Torsin-1A (Homo sapiens) [17] = target: Torsin-1A (Homo sapiens) (UniProt O14656); assay: TOR1A wild-type binding on microarray – cell lysate, small-molecule microarray, lysate, 635/667 nm, primary screen (AID 1149); details: COS7 hTOR1A-WT lysate, 635 nm fluorescence, higher = more signal
Torsin-1A (Homo sapiens) [18] = target: Torsin-1A (Homo sapiens) (UniProt O14656); assay: torsin A mutant lysate binding on microarrays – cell lysate, small-molecule microarray, COS7 lysate, 635/667 nm fluorescence, primary screen (AID 1150); details: COS7 hTOR1A mutant lysate, 635 nm fluorescence, higher = more signal;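 further: score pools 667 nm emission and signal to noise measuring lysate protein binding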
[19] = test system: Sonic hedgehog protein (Shh); assay: Sonic hedgehog microarray binding compounds – biochemical, small-molecule microarray, 635/667 nm fluorescence, primary screen (AID 1151); details: 635 nm fluorescence, higher = more signal;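 further: Shh protein binding to compounds spotted on small-molecule microarray slides; score combines spot fluorescence intensity with signal-to-noise across triplicate slides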

Sequence of Luciferin 4-monooxygenase (Photinus pyralis) (P08659 whole entry, looked up): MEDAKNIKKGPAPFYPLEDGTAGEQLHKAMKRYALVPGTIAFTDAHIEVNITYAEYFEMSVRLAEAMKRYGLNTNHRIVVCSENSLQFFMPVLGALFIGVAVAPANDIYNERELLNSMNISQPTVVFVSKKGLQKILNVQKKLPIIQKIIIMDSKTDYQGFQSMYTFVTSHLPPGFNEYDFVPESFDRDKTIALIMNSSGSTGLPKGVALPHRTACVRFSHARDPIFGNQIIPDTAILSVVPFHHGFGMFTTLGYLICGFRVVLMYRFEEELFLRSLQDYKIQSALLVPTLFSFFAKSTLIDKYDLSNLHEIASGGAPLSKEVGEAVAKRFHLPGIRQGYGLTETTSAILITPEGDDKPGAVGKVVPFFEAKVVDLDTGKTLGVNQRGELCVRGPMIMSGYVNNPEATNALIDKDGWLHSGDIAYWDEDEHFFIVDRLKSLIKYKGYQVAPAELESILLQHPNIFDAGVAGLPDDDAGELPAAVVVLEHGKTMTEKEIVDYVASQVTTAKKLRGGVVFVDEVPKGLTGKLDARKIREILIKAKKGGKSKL
Sequence of Torsin-1A (Homo sapiens) (O14656 whole entry, looked up): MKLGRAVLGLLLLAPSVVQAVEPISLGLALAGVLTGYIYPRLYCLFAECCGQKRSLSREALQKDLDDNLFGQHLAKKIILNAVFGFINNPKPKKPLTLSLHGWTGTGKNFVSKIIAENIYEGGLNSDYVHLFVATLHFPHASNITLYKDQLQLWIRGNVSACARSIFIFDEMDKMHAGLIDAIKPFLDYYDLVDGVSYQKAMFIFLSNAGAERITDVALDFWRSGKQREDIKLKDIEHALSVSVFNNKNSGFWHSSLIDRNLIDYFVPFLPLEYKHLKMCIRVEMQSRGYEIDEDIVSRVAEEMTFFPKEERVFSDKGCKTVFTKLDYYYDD
Sequence of Streptavidin (Streptomyces avidinii) (P22629 whole entry, looked up): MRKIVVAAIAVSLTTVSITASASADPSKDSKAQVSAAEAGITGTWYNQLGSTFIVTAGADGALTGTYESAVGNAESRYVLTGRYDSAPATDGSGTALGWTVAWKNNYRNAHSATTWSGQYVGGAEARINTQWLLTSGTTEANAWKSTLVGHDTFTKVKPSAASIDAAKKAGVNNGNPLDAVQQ
Sequence of Follistatin (Homo sapiens) (P19883 whole entry, looked up): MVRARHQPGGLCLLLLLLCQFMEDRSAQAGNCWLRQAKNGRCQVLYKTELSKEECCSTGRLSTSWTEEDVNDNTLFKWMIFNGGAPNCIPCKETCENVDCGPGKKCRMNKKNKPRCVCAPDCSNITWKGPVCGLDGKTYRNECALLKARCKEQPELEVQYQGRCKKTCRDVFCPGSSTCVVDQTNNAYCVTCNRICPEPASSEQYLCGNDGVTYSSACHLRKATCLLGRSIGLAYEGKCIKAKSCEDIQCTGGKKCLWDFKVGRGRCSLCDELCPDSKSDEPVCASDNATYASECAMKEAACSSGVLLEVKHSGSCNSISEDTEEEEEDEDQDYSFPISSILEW
Sequence of Focal adhesion kinase 1 (Homo sapiens) (Q05397 whole entry, looked up): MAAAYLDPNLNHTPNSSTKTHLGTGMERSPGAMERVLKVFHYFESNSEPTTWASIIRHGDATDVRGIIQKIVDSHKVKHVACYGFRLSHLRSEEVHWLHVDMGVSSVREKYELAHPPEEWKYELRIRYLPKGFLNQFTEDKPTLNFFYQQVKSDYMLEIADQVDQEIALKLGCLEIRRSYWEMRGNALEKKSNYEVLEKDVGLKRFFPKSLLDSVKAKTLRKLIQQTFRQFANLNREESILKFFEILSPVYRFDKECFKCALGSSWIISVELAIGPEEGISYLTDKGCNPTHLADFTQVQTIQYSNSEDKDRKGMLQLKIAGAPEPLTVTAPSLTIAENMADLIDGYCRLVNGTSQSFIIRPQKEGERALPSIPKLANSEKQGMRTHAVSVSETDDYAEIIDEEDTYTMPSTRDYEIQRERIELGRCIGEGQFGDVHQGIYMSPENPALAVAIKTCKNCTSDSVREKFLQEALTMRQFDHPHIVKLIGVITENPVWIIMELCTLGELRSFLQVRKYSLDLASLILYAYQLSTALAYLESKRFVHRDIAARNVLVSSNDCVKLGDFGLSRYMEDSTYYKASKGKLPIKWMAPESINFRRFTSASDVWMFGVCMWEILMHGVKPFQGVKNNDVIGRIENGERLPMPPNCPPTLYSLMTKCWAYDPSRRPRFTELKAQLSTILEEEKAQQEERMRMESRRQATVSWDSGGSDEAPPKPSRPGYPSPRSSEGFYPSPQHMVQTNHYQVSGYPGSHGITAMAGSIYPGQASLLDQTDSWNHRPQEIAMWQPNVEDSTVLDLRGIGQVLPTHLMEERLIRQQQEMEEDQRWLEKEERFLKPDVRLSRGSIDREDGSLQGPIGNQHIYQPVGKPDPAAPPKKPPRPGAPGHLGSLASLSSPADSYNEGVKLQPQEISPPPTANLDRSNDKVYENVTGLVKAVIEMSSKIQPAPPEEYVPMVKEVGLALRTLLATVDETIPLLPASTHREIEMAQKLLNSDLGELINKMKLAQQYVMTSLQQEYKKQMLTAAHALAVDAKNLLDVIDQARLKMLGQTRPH
Sequence of Fibroblast growth factor 2 (Homo sapiens) (P09038 whole entry, looked up): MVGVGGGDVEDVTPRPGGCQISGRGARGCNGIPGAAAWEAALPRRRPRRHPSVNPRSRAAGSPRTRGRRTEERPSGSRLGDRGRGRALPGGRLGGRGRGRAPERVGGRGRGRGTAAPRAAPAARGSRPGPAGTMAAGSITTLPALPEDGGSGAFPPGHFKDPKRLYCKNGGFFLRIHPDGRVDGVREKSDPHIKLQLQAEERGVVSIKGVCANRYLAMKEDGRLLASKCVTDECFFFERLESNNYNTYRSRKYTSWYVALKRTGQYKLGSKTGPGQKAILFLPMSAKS

COC(=O)[C@@]1(Cc2ccccc2)N=C(c2ccc(OCCCO)cc2)O[C@H]1c1ccccc1N=[N+]=[N-]
composite z-score [1]: 2.72 | composite z-score [2]: 1.14 | composite z-score [3]: -0.0746 | composite z-score [4]: 0.0857 | composite z-score [5]: 1.41 | composite z-score [6]: 1.53 | z-score [7]: 1.35 | composite z-score (Lefty1): 0.718 | composite z-score [8]: 1.2 | z-score [9]: -13.8 (active) | composite z-score [10]: 0.805 | z-score [11]: -4.03 (inactive) | z-score [12]: -0.0344 (inactive) | z-score [13]: 2.95 (inactive) | z-score [14]: -1.52 (inactive) | composite z-score [15]: -1.09 | composite z-score [16]: 0.25 | composite z-score (Torsin-1A (Homo sapiens) [17]): 3.85 | composite z-score (Torsin-1A (Homo sapiens) [18]): 3.84 | composite z-score [19]: 2.07

CC(=O)Nc1cc(Br)ccc1C(=O)O
composite z-score [1]: 0.0952 | composite z-score [2]: 0.747 | composite z-score [3]: -0.0817 | composite z-score [4]: 0.805 | composite z-score [5]: 0.0564 | composite z-score [6]: -0.129 | z-score [7]: 0.204 | composite z-score (Lefty1): -0.0658 | composite z-score [8]: 0.625 | z-score [9]: -0.592 (inactive) | composite z-score [10]: -0.129 | z-score [11]: 0.0092 (inactive) | z-score [12]: 0.307 (inactive) | z-score [13]: -0.141 (inactive) | z-score [14]: 0.151 (inactive) | composite z-score [15]: 0.254 | composite z-score [16]: 0.0658 | composite z-score (Torsin-1A (Homo sapiens) [17]): 1.46 | composite z-score (Torsin-1A (Homo sapiens) [18]): 0.0517 | composite z-score [19]: -0.402

COc1ccc(C#Cc2ccc3c(c2)[C@]2(C(=O)N3)[C@H](c3ccc(O)cc3)N3[C@H](c4ccccc4)[C@H](c4ccccc4)OC(=O)[C@H]3[C@@H]2C(=O)N2CCCCCCC2)cc1
composite z-score [1]: 0.477 | composite z-score [2]: 1.22 | composite z-score [3]: 0.75 | composite z-score [4]: 0.702 | composite z-score [5]: 1.49 | composite z-score [6]: 1.02 | z-score [7]: -0.067 | composite z-score (Lefty1): 1.61 | composite z-score [8]: 1.35 | z-score [9]: -1.78 (inactive) | composite z-score [10]: 1.12 | z-score [11]: -3.96 (inactive) | z-score [12]: -1.42 (inactive) | z-score [13]: 0.0653 (inactive) | z-score [14]: -0.648 (inactive) | composite z-score [15]: 1.9 | composite z-score [16]: 1.43 | composite z-score (Torsin-1A (Homo sapiens) [17]): 1.55 | composite z-score (Torsin-1A (Homo sapiens) [18]): 1.43 | composite z-score [19]: 2.09

C=CCNC(=O)[C@@H]1[C@H]2C(=O)O[C@H](c3ccccc3)[C@H](c3ccccc3)N2[C@H](c2ccc(OCCO)cc2)[C@@]12C(=O)Nc1ccccc12
composite z-score [1]: 0.797 | composite z-score [2]: 1.22 | composite z-score [3]: 0.102 | composite z-score [4]: 0.934 | composite z-score [5]: 1.1 | composite z-score [6]: 0.516 | z-score [7]: 0.253 | composite z-score (Lefty1): 1.03 | composite z-score [8]: 0.496 | z-score [9]: -8.15 (active) | composite z-score [10]: 0.358 | z-score [11]: -4.32 (inactive) | z-score [12]: -2.23 (inactive) | z-score [13]: -0.905 (inactive) | z-score [14]: -1.87 (inactive) | composite z-score [15]: 0.226 | composite z-score [16]: -0.102 | composite z-score (Torsin-1A (Homo sapiens) [17]): 0.355 | composite z-score (Torsin-1A (Homo sapiens) [18]): 0.209 | composite z-score [19]: 1.61

N#Cc1ccc(NN2C(C(O)c3ccc([N+](=O)[O-])cc3)C=CC3C(=O)N(c4ccccc4)C(=O)C32)cc1 (stereo not given)
composite z-score [1]: 0.728 | composite z-score [2]: 1.24 | composite z-score [3]: 0.943 | composite z-score [4]: 0.619 | composite z-score [5]: 0.717 | composite z-score [6]: -0.0956 | z-score [7]: -0.257 | composite z-score (Lefty1): -0.269 | composite z-score [8]: 0.998 | z-score [9]: 0.843 (inactive) | composite z-score [10]: 0.72 | z-score [11]: 0.845 (inactive) | z-score [12]: -0.245 (inactive) | z-score [13]: -0.525 (inactive) | z-score [14]: 0.516 (inactive) | composite z-score [15]: 0.323 | composite z-score [16]: 0.137 | composite z-score (Torsin-1A (Homo sapiens) [17]): -0.169 | composite z-score (Torsin-1A (Homo sapiens) [18]): 0.303 | composite z-score [19]: -0.261
